Screening results: PubChem BioAssay, National Center for Advancing Translational Sciences (NCATS)
Most compounds without a hit are left out; they make up all but 1.2% or so of the library.
Akt phos inh – HTS Assay for Inhibitors of Akt Phophorylation: Primary Screen | activity change, % for hits at 50 µM | 0.32% of 360,000 active | Neuro2A IGF-stimulated pAkt S473 HTRF, 20 min; stronger effect = lower value | AID 651550, 2012; in the data active = activity change below about -80%; inconclusive = mostly about -51% to -80%
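Single-point screen (50 µM final compound) in Neuro2A cells stimulated 20 min with 6 nM IGF at 37 deg C. After lysis, Ser473-phosphorylated Akt read by HTRF (ex 330 nm, em 615/665 nm) as the 665/615 ratio.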
RXFP1 antag – qHTS Assay for Antagonists of the Relaxin Receptor RXFP1; Relaxin receptor 1 (Homo sapiens), Q9HBX9; HEK293-RXFP1, relaxin-stimulated cAMP HTRF, 30 min; stronger effect = lower value; activity change, negative = inhibition, % at 57.5 µM; 0.59% of 350,000 active; AID 1259400, 2018;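 active = activity change of -60% or lower, but not beyond a set lower limit; inconclusive = change between -60% and -40%, or beyond the set limit; inactive = change above -40%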
Target sequence (Q9HBX9 whole entry, looked up): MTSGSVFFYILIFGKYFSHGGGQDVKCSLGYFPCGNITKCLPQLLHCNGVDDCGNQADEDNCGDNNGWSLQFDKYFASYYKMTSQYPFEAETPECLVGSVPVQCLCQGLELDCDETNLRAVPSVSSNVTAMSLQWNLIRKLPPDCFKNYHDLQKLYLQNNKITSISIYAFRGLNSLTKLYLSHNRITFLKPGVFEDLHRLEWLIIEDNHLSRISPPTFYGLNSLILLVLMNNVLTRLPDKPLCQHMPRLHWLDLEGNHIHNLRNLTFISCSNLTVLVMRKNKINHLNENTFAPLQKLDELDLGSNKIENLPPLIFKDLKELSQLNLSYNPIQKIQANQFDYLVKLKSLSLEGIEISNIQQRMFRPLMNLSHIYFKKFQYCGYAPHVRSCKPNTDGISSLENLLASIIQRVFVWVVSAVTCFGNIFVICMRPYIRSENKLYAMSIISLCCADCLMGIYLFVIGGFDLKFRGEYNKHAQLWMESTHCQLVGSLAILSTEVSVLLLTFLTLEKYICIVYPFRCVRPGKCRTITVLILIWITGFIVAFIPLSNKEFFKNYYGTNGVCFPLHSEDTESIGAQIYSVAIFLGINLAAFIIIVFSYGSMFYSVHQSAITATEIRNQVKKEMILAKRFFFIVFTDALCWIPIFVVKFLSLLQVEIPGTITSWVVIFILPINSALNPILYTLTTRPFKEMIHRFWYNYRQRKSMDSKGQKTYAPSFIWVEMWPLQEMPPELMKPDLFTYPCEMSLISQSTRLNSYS
RXFP1 ag – qHTS Assay for Agonists of the Relaxin Receptor RXFP1; Relaxin receptor 1 (Homo sapiens), Q9HBX9; HEK293T-RXFP1 cAMP TR-FRET, 30 min; response scale: percent of porcine relaxin response, buffer zero; Potency, µM (titrated, usually from 57.5 µM), hits mostly activators; 0.3% of 370,000 active; AID 2676, 2010; active = well fitted activation curve with a large enough effect; inconclusive = small, poorly fitted or top-dose-only effect; also: nearly all actives have a fitted effect of over 60% in size
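HEK293T cells stably expressing RXFP1 were pretreated with the PDE4 inhibitor Ro 20174, exposed to compounds for 30 min at 37C, lysed, and cAMP was read by TR-FRET. Data normalized to buffer (basal) and 29 nM porcine relaxin (100%).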
gsp antagonist – qHTS for Antagonists of gsp, the Etiologic Mutation Responsible for Fibrous Dysplasia/McCune-Albright Syndrome: qHTS | gsp-mutant cells, cAMP HTRF, 30 min | Potency, µM (titrated, usually from 76.9 µM), hits mostly inhibitors | 0.4% of 340,000 active; calls by dose curve; cell line not stated here;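 also: intracellular cAMP measured with PDE inhibitor Ro 20-1724 present during compound exposure; nearly all actives have a fitted effect of over 65% in size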
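HTRF cAMP measurement after 30 min RT detection following 30 min, 37C compound treatment alongside […] (added as 300 uM solution) in G418-selected cells seeded at 2000/well and grown 16–24 h.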
gsp agonist – qHTS for Agonist of gsp, the Etiologic Mutation Responsible for Fibrous Dysplasia/McCune-Albright Syndrome: qHTS; Potency, µM (titrated, usually from 76.9 µM), most hits filed as activators; 0.13% of 340,000 active; gsp mutant cells, cAMP HTRF, 30 min; active = well fitted activation curve with a large enough effect; inconclusive = small, poorly fitted or top-dose-only effect, or another doubt; inactive = no such curve, though single readings can be large or run the other way; cell line not stated here;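 also: phosphodiesterase inhibitor Ro 20-1724 added with compounds to block cAMP breakdown; nearly all actives have a fitted effect of over 60% in size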
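Cells stably selected in G418 were plated at 2000/well, grown 16-24 hr, then given compounds in DMSO with the PDE inhibitor […] (300 uM solution added) for 30 min at 37C; cAMP was read by HTRF.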
Numbers stand for hits; i = inactive; ? = inconclusive; nt = no result given; [ ] = dose if it differs, or a comment.

SMILES | Akt phos inh | RXFP1 antag | RXFP1 ag | gsp antagonist | gsp agonist
Cc1cccc(C(C)C)c1NC(=O)Cn1c(=O)oc2cc(S(=O)(=O)N3CCCC3)ccc21 | nt | i | i | nt | nt
COC(=O)C1CCN(C(c2ccccc2Cl)c2sc3nc(-c4ccco4)nn3c2O)CC1 (configuration not stated) | nt | i | i | nt | nt
O=C(Nc1cc(S(=O)(=O)N2CCOCC2)ccc1O)c1ccc(S(=O)(=O)N2CCCCC2)cc1 | i | i | nt | 8.9µM | i
Cc1cc2c(c(=O)n1-c1ccccc1)C1O[C@](c3ccsc3)(Cc3ccccc31)O2 | nt | nt | i[11.5 µM] | nt | nt
COc1ccc(OC)c(NC(=O)c2cccc(N3C(=O)C4C5CCC(C5)C4C3=O)c2)c1 (configuration not stated) | i | i | i | ? | i
COc1ccc(OC)c(C2CC(=O)c3c([nH]c(C(=O)OCC4CCCO4)c3C)C2)c1 (configuration not stated) | i | nt | i | 40µM | i
O=C(C[n+]1ccccc1)N/N=C/c1cc(Br)cc(Br)c1O | i | ? | i | i | i[15.4 µM]
Cc1cc(C)cc(OCC(=O)N(Cc2cccs2)c2ccc(Cl)cc2)c1 | nt | nt | i | nt | nt
CCCCCCn1c2c(c(=N)c3c1CCC3)CCC2 | i | i | i | 35µM | i
COc1ccc(-n2c(-c3ccc(F)cc3)cn3c4c(=O)n(C)c(=O)n(C)c4nc23)cc1 | nt | nt | i | nt | nt
CC(=O)c1cccc(NC(=O)c2ccc(-c3ccccc3[N+](=O)[O-])o2)c1 | i | i | i | 45µM | i[15.4 µM]
CCC(C)NC(=O)CSc1nnc(-c2ccc(C)cc2)c(-c2ccc(C)cc2)n1 (configuration not stated) | nt | i | i | nt | nt
CCc1cccc(C)c1NC(=O)c1cnn(-c2ccc(OC)cc2)c1C1CCN(C(=O)OC(C)(C)C)CC1 | nt | i | i | nt | nt
CCC1CCCCN1S(=O)(=O)c1ccc(NC(=O)c2nc(S(C)(=O)=O)ncc2Cl)cc1 (configuration not stated) | i | ? | i | ? | i[15.4 µM]
CC(=O)N(C1CC(C)C(C#N)(C#N)C1(C#N)C#N)N(C)C (configuration not stated) | i | i | i | i | i[15.4 µM]
CC12CCC(C(=O)N(CSC(=S)N/N=C\c3ccccc3Cl)C1=O)C2(C)C (configuration not stated) | i | -65 | i | i | i[15.4 µM]
CCCCn1cc(S(=O)(=O)c2cc(C)ccc2C)c(=O)c2cc(F)c(N3CCC(C)CC3)cc21 | nt | i | i | nt | nt
CN(C(=O)COC(=O)CNS(=O)(=O)/C=C/c1ccccc1)C1CCS(=O)(=O)C1 (configuration not stated) | -123.1% | i | i | i | i
CCOC(=O)c1ccccc1NC(=O)Cn1ncc2c([nH]c3ccccc32)c1=O | nt | i | i | nt | nt
CCOC(=O)c1ccc(Nc2nnc(C(C)(C)C)c(=O)[nH]2)cc1 | i | i | i | 40µM | i
CCOC(=O)N1CCN(c2ccnc3cc(Cl)ccc23)CC1 | i | i | i | i | i[15.4 µM]
COc1ccc(C(=O)N(Cc2ccco2)Cc2ccc(C)o2)cc1 | nt | i | i | nt | nt
O=C(CCCSc1ccc(Cl)cc1)Nc1cc(S(=O)(=O)N2CCOCC2)ccc1O | i | i | i | 32µM | i
O=C(Oc1ccc(-c2nccc(-c3ccccn3)n2)cc1)c1cccc(C(F)(F)F)c1 | -96% | i | i | i | i
Cc1cccc(N2CCN(S(=O)(=O)c3ccc(-c4cc(C(F)(F)F)on4)s3)CC2)c1C | nt | i | i | nt | nt
SMILES | Akt phos inh | RXFP1 antag | RXFP1 ag | gsp antagonist | gsp agonist
COc1cc(-c2cc3nc4ccccc4n3c(N)c2C#N)cc(OC)c1OC | i | i | i | i | 28.2µM
COC(=O)c1sc2cccc(F)c2c1S(=O)(=O)N1CCN(c2ccc(F)cc2)CC1 | nt | i | i | nt | nt
COc1ccc(NS(=O)(=O)c2cccc(NC(=O)c3ccc(Cl)nc3)c2)cc1 | i | -71.2 | i | ? | i[15.4 µM]
CCCC1=Nc2cc(C(=O)NC3CCCCC3)ccc2Sc2ccc(C)cc21 | nt | i | i | nt | nt
Cc1cccc(N2CC(C(=O)Nc3nccs3)CC2=O)c1C (configuration not stated) | i | i | i | i | i[15.4 µM]
Cc1ccc(CNC(=O)c2ccc3c(=O)n(CCCN4CCCC4=O)c(=S)[nH]c3c2)cc1 | nt | i | i | i | ?
Cc1ccc(CCNC(=O)c2c3c(nc4ccccc24)C(=O)N(C2CCCCC2)C3)cc1 | nt | -72 | i | nt | nt
COc1ccc(NC(=O)c2ccco2)cc1NC(=O)c1cccc(C)c1OC | nt | i | i | nt | nt
CC(=O)c1c(C)[nH]c(C(=O)COC(=O)CCSc2ccccc2)c1C | i | -64 | i | i | i
COC[C@@H](c1ccc(C(F)(F)F)cc1)N1CCN(C2(C)CCN(C(=O)c3c(C)ncnc3C)CC2)C[C@H]1C | nt | i | nt | nt | nt
CCOC(=O)c1nnn(-c2nonc2N)c1-c1ccc(Cl)cc1 | i | i | i | i | i
O=C(c1ccccc1F)N1c2nc(-c3ccco3)nn2C2(CCCCC2)[C@@H]2CCCC[C@@H]21 | nt | -65 | i | nt | nt
CC1(C)OC[C@@H]2O[C@@]3(C(=O)O)OC(C)(C)O[C@H]3[C@@H]2O1 | nt | i | nt | nt | nt
CCOc1cccc(-c2c(C(=O)N/N=C(\C)c3ccccn3)nnn2-c2nonc2N)c1 | i | i | i | i | i
CCOC(=O)CSc1ncnc2c1sc1nc(N3CCOCC3)c3c(c12)CCCC3 | -84.2% | i | i | i | i
CN(C)c1ccc(CNC(=O)c2cccn2-c2nnc(N3CCCCC3)s2)cc1 | nt | nt | i | nt | nt
O=C(/C=C/c1ccc(Cl)c([N+](=O)[O-])c1)Nc1cccc(NC(=O)c2ccco2)c1 | i | i | i | 35.5µM | i
COc1ccc(C(=O)N(c2ccc(C)cc2)S(=O)(=O)c2ccc(C)cc2)cc1 | nt | i | i | nt | nt
COc1cc(CNCc2ccccc2)c(Br)cc1OC1CCCC1 | i | -61 | i | i | i[15.4 µM]
O=C(Nc1ccc(Cl)c(Cl)c1)c1cccc(S(=O)(=O)NCc2cccnc2)c1 | i | i | i | 28µM | i[15.4 µM]
CC(Cc1cccs1)NC(=O)Nc1ccc(Cl)c(Cl)c1 (configuration not stated) | -103% | i | i | i | i
Cc1ccc(C)c(CN2C(=O)c3ccccc3Sc3ccc(C(=O)NC4CCCC4)cc32)c1 | nt | i | i | nt | nt
O=C1C=CC2C3C(=O)N(c4ccccc4)C(=O)C3C1N2Cc1ccccc1 (configuration not stated) | i | -108 | nt | i | i
COc1ccc(NC(=O)c2ccc(NC(=O)CCS(=O)(=O)c3cccs3)cc2)cc1 | i | -97 | i | i | i
O=C(N/N=C/c1ccc(Cl)s1)c1ccccc1[N+](=O)[O-] | i | i | i | i | i[15.4 µM]
O=C(O)CSc1ccnc2cc(Cl)ccc12 | i | i | 12.6µM | i | i[15.4 µM]
COc1cc(/C=N/NC(=O)c2ccncc2)ccc1OC(=O)c1ccc([N+](=O)[O-])cc1 | -107% | i | i | i | i
Cc1ccc(C(=O)/C=C/C(=O)c2ccc(C)cc2)cc1 | i | -67 | i | i | i[15.4 µM]
Cc1cnc(NC(=O)Cc2ccccc2Cl)s1 | i | -64 | i | i | i
Cc1ccc(N/C(N)=N/c2nc(C)cc(N3CCCCC3)n2)c(C)c1 | i | -83 | i | i | i[15.4 µM]
